# Source: PubChem BioAssay (National Center for Advancing Translational Sciences (NCATS))
# TDP1 cell noCPT = qHTS for Inhibitors of human tyrosyl-DNA phosphodiesterase 1 (TDP1): qHTS in cells in absence of CPT. AID 686978, 2013. Potency, µM (doses to about 46.2 µM), inactives show top-dose activity change, negative = growth inhibition, most hits filed as inhibitors. DT40 Tdp1-/- hTDP1 cells, no CPT, ATP luminescence, 48 h. 15% of 420,000 active; also: nearly all actives have a fitted effect of over 55% in size
#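 DT40 Tdp1-/-;hTDP1 cells, no CPT (DMSO vehicle only), 400 cells/well; compounds pin-transferred; ≥48 hr, 37 °C; CellTiter-Glo 30 min RT dark, luminescence read.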
# TDP1 inh = qHTS Assay for Inhibitors of Tyrosyl-DNA Phosphodiesterase (TDP1). Tyrosyl-DNA phosphodiesterase 1 (Homo sapiens), Q9NUW8. recombinant TDP1, AlphaScreen DNA substrate cleavage. Potency, µM (doses to about 130 µM), for the others: at the highest dose activity change, negative = inhibition, actives largely listed as inhibitors. 0.28% of 350,000 active. AID 485290, 2010; also: nearly all actives have a fitted effect of over 40% in size
# Target sequence (Q9NUW8 whole entry, looked up): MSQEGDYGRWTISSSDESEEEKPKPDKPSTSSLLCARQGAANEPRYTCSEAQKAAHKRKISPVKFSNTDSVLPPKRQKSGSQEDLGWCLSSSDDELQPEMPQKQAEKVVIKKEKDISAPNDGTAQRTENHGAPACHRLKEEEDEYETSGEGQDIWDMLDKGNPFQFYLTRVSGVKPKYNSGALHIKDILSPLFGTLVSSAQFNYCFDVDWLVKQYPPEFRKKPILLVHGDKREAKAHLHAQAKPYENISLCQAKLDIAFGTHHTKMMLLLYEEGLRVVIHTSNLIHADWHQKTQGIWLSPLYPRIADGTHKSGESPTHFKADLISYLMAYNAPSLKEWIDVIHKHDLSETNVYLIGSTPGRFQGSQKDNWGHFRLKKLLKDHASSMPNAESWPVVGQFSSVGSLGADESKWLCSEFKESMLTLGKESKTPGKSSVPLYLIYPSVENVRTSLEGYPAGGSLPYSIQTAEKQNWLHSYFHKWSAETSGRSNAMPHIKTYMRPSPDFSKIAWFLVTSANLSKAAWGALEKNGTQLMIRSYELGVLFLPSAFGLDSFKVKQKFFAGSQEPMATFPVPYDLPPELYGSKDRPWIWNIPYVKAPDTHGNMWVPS
#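 Signal: AlphaScreen proximity between streptavidin donor and anti-FITC acceptor beads on intact substrate. Reaction: Tdp1 1 nM, substrate 15 nM final, 5 min RT after 15 min compound preincubation.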
# RORg inh = qHTS for inhibitors of ROR gamma transcriptional activity. Nuclear receptor ROR-gamma (Mus musculus), P51450. Drosophila S2 Gal4-RORgamma UAS-luciferase reporter, 20 h. Potency, µM (doses to about 53.6 µM), without a hit: at the top dose activity change, negative = inhibition, usual class: inhibitors. 5.4% of 310,000 active. AID 2551, 2010; also: nearly all actives have a fitted effect of over 60% in size
#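 Stably transfected Drosophila Schneider cells are the test system, with ROR gamma fused to Gal4 and luciferase under UAS control; luminescence is read after 20 hr of 700 uM copper sulfate induction at ambient temperature.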
# TDP1 cell CPT = qHTS for Inhibitors of human tyrosyl-DNA phosphodiesterase 1 (TDP1): qHTS in cells in presence of CPT; chicken DT40 Tdp1-/-;hTDP1 cells + 20 nM CPT, ATP luminescence, 48 h; Potency, µM (top dose mostly 46.2 µM), inactives show at the top dose activity change, negative = growth inhibition, most hits filed as inhibitors; 12% of 420,000 active; AID 686979, 2013; also: nearly all actives have a fitted effect of over 55% in size
#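 Cell growth measured by CellTiter-Glo luminescence after a minimum 48 h, 37 C compound exposure with 20 nM CPT in Tdp1-knockout DT40 cells stably expressing hTDP1, seeded 400/well; qHTS titration format.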
# VP16 counter = VP16 counterscreen qHTS for inhibitors of ROR gamma transcriptional activity; Drosophila S2 Gal4-VP16 UAS-luciferase, luminescence, 20 h; Potency, µM (doses to about 53.6 µM), for the others: top-dose activity, negative = inhibition, usual class: inhibitors; 3.5% of 310,000 active; AID 2546, 2010;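 also: Gal4-VP16 expression switched on by copper sulfate through the metallothionein promoter; nearly all actives have a fitted effect of over 50% in size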
# * marks the source's active call; other numbers are inactive results; ? = inconclusive; · = not tested or not shown; [ ] = remark or other dose. An excerpt weighted towards active compounds, which were near 19% of everything screened. Calls follow the shape of the dose curve; as a rule, active = well fitted curve in the direction sought with a large enough effect; inconclusive = small, poorly fitted or top-dose-only effect, or another doubt; inactive = no such curve, though single readings can be large; an effect the other way counts as inactive or inconclusive. % is scaled to controls: 0 for no effect and ±100 for the full control effect; potency is read from the fitted curve at half-maximal effect.
SMILES,TDP1 cell noCPT,TDP1 inh,RORg inh,TDP1 cell CPT,VP16 counter
Cn1cccc1/C=N/N1CCN(Cc2ccccc2Cl)CC1,2.6µM*,·,16%,-13%,5%
O=C(Nc1cccc(CNCCc2c[nH]c3ccccc23)c1)c1ccccc1Cl,18µM*,·,-4%,?,9%
O=C1c2c(-c3ccc(Br)cc3)noc2CCN1Cc1cn(Cc2ccccc2)nn1,18µM*,·,·,?,·
CC(SC1=NCCS1)C(=O)Nc1nnc(-c2ccc(Cl)cc2)s1 (centres undefined),21µM*,8%,5µM*,15µM*,8.9µM*
CCN1C(=O)C2C(c3cccc(F)c3)NC(CC)(C(=O)OC)C2C1=O (centres undefined),1%,4%,5%,1%,-10%
N#Cc1ccccc1Sc1ccccc1C(=O)Nc1ccc2ccccc2c1,?,5%,18%,-22%,-10%
N#Cc1ccc(S(=O)(=O)Nc2ccccc2N2CCOCC2)cc1,-9%,4%,·,-11%,·
CCOC(=O)/C(C#N)=C/c1c(N2CCN(C)CC2)nc2ccccn2c1=O,-14%,·,3%,5%,10%
Cc1cc(C)cc(NC(=O)C(Sc2ncnc3ccccc23)c2ccccc2)c1 (centres undefined),?,-3%,1%,?,3%
CCc1ccccc1N(C(=O)c1snc(C(N)=O)c1N)C(C(=O)NCC1CCCO1)c1ccc(C)o1 (centres undefined),10µM*,8%,13%,12µM*,10%
O=C(N/N=C/c1ccsc1)c1ccc2ccccc2n1,1%,3%,20%,22%,-1%
CSc1ncccc1C(=O)OCC(=O)C(C)(C)C,11%,-4%,6%,7%,4%
Cc1ccc(C(=O)CSc2nc3cc(C(=O)NC4CCCC4)ccc3c(=O)n2CC2CCCO2)c(C)c1 (centres undefined),?,-3%,·,10µM*,·
CCN(CC)S(=O)(=O)c1cc(NS(=O)(=O)c2cccs2)ccc1C,5.8µM*,0%,·,-23%,·
CCC(C)C(NC(=O)OC(C)(C)C)C(=O)NC(C(=O)N1CCCC1C(N)=O)C(C)CC (centres undefined),?,-5%,?,-22%,-5%
Cc1ccc(C)c(NC(=O)COC(=O)c2c(-c3ccccc3)noc2C)c1,-7%,·,·,-4%,·
COc1cc(OC)c2c(C)cc(=O)oc2c1C(CCN1CCN(c2ccccc2)CC1)c1ccc2c(c1)OCO2 (centres undefined),21µM*,11%,9%,5.2µM*,3%
CC(NNC(=S)N1CCN(c2ccccn2)CC1)c1nccc2ccccc12 (centres undefined),0.018µM*,·,·,0.0092µM*,·
CC(=O)Nc1cccc(NC(=O)CSc2nccn2C2CCCC2)c1,?,7%,·,?,·
CCOc1ccc(-c2nnc(SCC(=O)c3ccccc3)n2-c2ccccc2)cc1,6.5µM*,1%,·,?,·
COc1ccc(CN2CCOCC2)cc1OC,?,3%,27%,16%,-5%
CCN(CC)S(=O)(=O)c1cc(NC(=S)NC(=O)C2CCCC2)ccc1C,18µM*,0%,·,23µM*,·
CC(=O)c1cn(CC(=O)Nc2ccccc2Cl)c2ccccc12,9.2µM*,·,5%[1.91 µM],16µM*,?
CCOc1cc(N2CCOCC2)c(OCC)cc1NC(=O)COC(=O)c1ccc(OC)c([N+](=O)[O-])c1,23µM*,·,·,15µM*,·
Cn1c(=O)c2c(SCC(=O)NCc3ccco3)nc(-c3ccccc3Cl)nc2n(C)c1=O,23µM*,-5%,27%,?,-4%
SMILES,TDP1 cell noCPT,TDP1 inh,RORg inh,TDP1 cell CPT,VP16 counter
CC(=O)c1c(C(C)=O)c(C)n(NC(=O)c2ccccc2Cl)c1C,-13%,0%,18%,-25%,-6%
Cc1noc(C)c1NC(=O)N(C)C[C@H]1OCCCC[C@@H](C)Oc2ccc(NC(=O)Nc3ccc(F)cc3)cc2C(=O)N([C@@H](C)CO)C[C@H]1C,18µM*,·,·,?,·
CCCCC(=O)N=c1sc2cc([N+](=O)[O-])ccc2n1C,-22%,6%,0%,?,-4%
CCCNC(=O)Cn1c(=O)cc(C)c2c(C)nn(-c3cccc(F)c3)c21,-18%,-1%,·,-17%,·
COc1ccccc1OCC(O)Cn1c(=N)n(Cc2ccccc2)c2ccccc21 (centres undefined),8.2µM*,8%,2%,21µM*,-7%
COc1cc(NC(=O)c2noc3c2CCc2ccccc2-3)cc(OC)c1OC,16µM*,1%,·,7.3µM*,·
CC(c1ccco1)N(C(=O)c1ccccc1NS(=O)(=O)c1cc([N+](=O)[O-])ccc1Cl)c1ccccn1 (centres undefined),-26%,0%,20%,4%,-16%
Cc1cc(C)cc(NC(=O)CSc2nc3sc4c(c3c(=O)[nH]2)CCCC4)c1,-29%,2%,·,-21%,·
CCCCCC(N)=O,3%,1%,27%,-4%,1%
Cc1ccc(-c2csc(N3CCN(CCCn4c(-c5ccncc5)nc5ccccc54)CC3)n2)cc1,3.7µM*,·,-30%,5.8µM*,-15%
Cc1ccc(S(=O)(=O)NC(=O)C2(C)CCN2C(=O)c2c(C)noc2C)cc1 (centres undefined),-19%,·,·,4%,·
O=C(O)CC/C(=C/c1cccc(NC(=O)c2ccccc2Cl)c1)c1nc2ccccc2s1,?,·,·,2%,·
CCOc1ccc(NC(=S)NNC(=O)c2cc(Br)ccc2Cl)cc1,-2%,11%,-15%,5%,0%
CCCCc1cn([C@@H](CCCCNC(=O)OC(C)(C)C)C(=O)N2CCN(C(=O)OC(C)(C)C)CC2)nn1,?,4%,?,?,3%
CC1Cc2ccccc2N1S(=O)(=O)c1cccs1 (centres undefined),16µM*,5%,31%,21µM*,-7%
CC[C@H](C)[C@H](NC(N)=O)C(=O)Nc1ccc(S(=O)(=O)NC(C)C)cc1,7%,-1%,-1%,-14%,2%
CCc1ccc(S(=O)(=O)Nc2cccc(-c3ccc(N4CCOCC4)nn3)c2)cc1,?,7%,·,8.2µM*,·
Cn1c(CO)cnc1SCC(=O)c1ccc(Br)cc1,-10%,4%,14%,-3%,4%
CC(C)C(C)NC(=O)COc1ccc([N+](=O)[O-])cc1Cl (centres undefined),?,5%,?,8.2µM*,3%
COC(=O)[C@@]12CCCCN1[C@H](c1ccc(SC3CCCCC3)cc1)[C@@H]1C(=O)N(C)C(=O)[C@@H]12,?,0%,·,?,·
O=C(N/N=C/c1sc(=O)[nH]c1-[n+]1ccc2ccccc2c1)c1ccccc1[O-],12%,12%,-34%,1%,1%
Cc1cc(C)nc(-n2nc(C)cc2NC(=O)CNC2CCCCC2)n1,-16%,-3%,2.5µM*,-15%,6.3µM*
